# PubChem BioAssay
# Inconclusive results are not listed. For part of these data: Entries with a potency or affinity are not part of this list. Active and inactive are the calls of the source. Unless noted, how the calls were made is not given here.
# Experiments:
# [1] = system: Hepatitis C virus NS3 helicase; assay: blockers of NS3h binding to ssDNA – biochemical, fluorescence polarization, LOPAC1280 library, primary screen (AID 687035; in the data active means inhibition above about 37%); settings: Purified HCV NS3 helicase, Cy5-dT15 ssDNA binding fluorescence polarization; stronger effect = higher value; concentration not given here
# [2] = compounds altering Cy5-DNA-NS3h complex signal – biochemical, LOPAC1280, artefact control for HCV NS3 helicase inhibitor project (AID 687037); settings: Cy5-DNA-NS3h complex fluorescence interference counterscreen
# [3] = blockers of cellular phospholipid synthesis – cell-based, LOPAC library, screen 4, primary screen (AID 1347384); settings: animal cells, phospholipid biosynthesis inhibition screen; at 10 µM
# [4] = viability loss in pontine glioma line – cell-based, SU-DIPG-XVII, MIPE5.0, CellTiter-Glo, qHTS, dose response (AID 1347060; cut-off not given, nearly all actives have AC50 up to about 26 µM;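 further: cells exposed to compound for 48 hours before viability readout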); settings: CellTiter-Glo ATP luminescence
# [5] = compounds altering HSF1 focus formation in cells – imaging, Selleck Cancer Library (AID 1347162; in the data active means plate-normalised HSF1 focus index below about 0.46); settings: human cells, HSF1 nuclear foci imaging, at 10 µM; SSMD: measured here: HSF1 foci SSMD mean; cell count: measured here: cell number; plate-normalised HSF1 focus index: stronger effect = lower value
# [6] = viability loss in pontine glioma line – cell-based, SU-DIPG-XIII, MIPE4.0, CellTiter-Glo, qHTS, dose response (AID 1347061; cut-off not given, nearly all actives have AC50 up to about 37 µM;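 further: cells exposed to compound for 48 hours before readout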); settings: CellTiter-Glo ATP luminescence
# [7] = compounds altering circadian rhythm period length – cell-based, LOPAC library, luminescence reporter (AID 2774); settings: circadian reporter cells, at 7 µM, actives lie on both sides;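 further: values are relative to mean of DMSO wells on each plate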
# [8] = blockers of polyQ-driven CASP3 activation – cell-based (AID 1583); settings: polyglutamine-induced caspase-3 activation, cell assay; stronger effect = higher value;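 tested at 10 µM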
# [9] = yeast 75Q aggregation reduction – 75Q-TubU reporter (AID 1593); settings: Yeast 75Q polyglutamine aggregation reporter
# [10] = restoration of touch response, mutant HTT neurons – whole organism, C. elegans mechanosensory neurons, N-terminal huntingtin (AID 1599); settings: C. elegans polyQ-huntingtin mechanosensory neurons, stronger effect = higher value
# [11] = blockers of cytochrome c efflux from mitochondria – biochemical, purified mitochondria (AID 1603); settings: stronger effect = lower value;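 further: mouse liver mitochondria challenged with calcium chloride; signal normalized to the plate average as 100%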
# [12] = polyglutamine aggregate formation blockers (AID 1604); settings: polyglutamine-induced protein aggregation inhibition assay; stronger effect = higher value; tested at 2.5 µM
# [13] = glutamate transport activators, MN-1 cells, MN-1 cell line (AID 1612); settings: MN-1 motor neuron cells, stronger effect = higher value;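 further: tested at 1 µM final; 0% = mean of DMSO vehicle wells on each plate; positive means more glutamate uptake than control and negative means less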
# [14] = GFP-Q80 aggregate reduction, neuronal-like cells, cell-based, NGF-treated PC12, GFPQ80 (AID 1614); settings: PC12 NGF-treated GFP-polyQ80 inclusion reduction;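 further: lower means fewer inclusions and 0 means no inclusions at all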
# [15] = 75Q-TubH aggregate inhibition, S. cerevisiae, yeast (AID 1616); settings: S. cerevisiae 75Q-TubH polyglutamine aggregation suppression; stronger effect = higher value
structure (smiles),measurement,setting,value
O=C1Cc2cc(CCN3CCN(c4nsc5ccccc45)CC3)c(Cl)cc2N1,inhibition,[1],2% (inactive)
same,fluorescence ratio (interference),[2],1 (inactive)
same,outcome,[3],inactive
O=C(CCCCCCC(=O)Nc1ccccc1)NO,AC50,[4],1.86 µM (active)
same,SSMD,[5],-0.489
same,cell count,[5],6970
same,plate-normalised HSF1 focus index,[5],0.984 (inactive)
C[C@H]1[C@H](NC(=O)/C(=N/OC(C)(C)C(=O)O)c2csc(N)n2)C(=O)N1S(=O)(=O)O (stereo in doubt),outcome,[6],inactive
OC(CCN1CCCCC1)(c1ccccc1)C1CC2C=CC1C2 (configuration not stated),inhibition,[1],-3% (inactive)
same,fluorescence ratio (interference),[2],1 (inactive)
same,outcome,[6],inactive
same,outcome,[3],inactive
C#CCN(C)CCCOc1ccc(Cl)cc1Cl,period change,[7],0.03 h (inactive)
same,inhibition,[1],-6% (inactive)
same,fluorescence ratio (interference),[2],1 (inactive)
same,outcome,[3],inactive
CN1CCN(c2c(F)cc3c(=O)c(C(=O)O)cn(CCF)c3c2F)CC1,outcome,[6],inactive
CCCN(CCC)CCc1cccc2c1CC(=O)N2,period change,[7],0.155 h (inactive)
same,inhibition,[1],-3% (inactive)
same,fluorescence ratio (interference),[2],1 (inactive)
same,outcome,[3],inactive
Cc1cc(=O)oc2cc(O)ccc12,AC50,[6],0.418 µM (active)
COc1cc2ncnc(Nc3ccc(F)c(Cl)c3)c2cc1OCCCN1CCOCC1,AC50,[6],38.2 µM (active)
same,SSMD,[5],-3.63
same,cell count,[5],5320
same,plate-normalised HSF1 focus index,[5],0.813 (inactive)
CNCCc1ccccn1,inhibition,[8],24.5%
same,score,[9],1.2
same,rescue above control,[10],-9.72
same,cytochrome c release ratio,[11],0.91
same,inhibition of aggregation,[12],75.9%
same,glutamate uptake change,[13],-5.29%
same,inclusion score,[14],2
same,aggregation suppression score,[15],1.84
O=C(O)CN(CCN(CC(=O)O)CC(=O)O)CCN(CC(=O)O)CC(=O)O,period change,[7],0.145 h (inactive)
same,inhibition,[1],-2% (inactive)
same,fluorescence ratio (interference),[2],1 (inactive)
same,outcome,[3],inactive
CN(C(=O)CN(CCO)CC(=O)N(C)C(C)(C)Cc1ccccc1)C(C)(C)Cc1ccccc1,inhibition,[8],-62.8%
same,score,[9],1.1
same,rescue above control,[10],0
same,cytochrome c release ratio,[11],5.27
same,inhibition of aggregation,[12],66.7%
same,glutamate uptake change,[13],-0.7%
same,aggregation suppression score,[15],1.14
N=C(N)N1CCc2ccccc2C1,outcome,[3],inactive
C[C@@H](O)[C@H]1C(=O)N2C(C(=O)O)=C(SCCN=CN)C[C@H]12,inhibition,[1],-1% (inactive)
same,fluorescence ratio (interference),[2],1 (inactive)
same,outcome,[3],inactive
CC(=O)N[C@@H](CC(C)C)C(=O)O,inhibition,[8],23.7%
same,score,[9],0.82
same,rescue above control,[10],14.2
same,cytochrome c release ratio,[11],1.03
same,inhibition of aggregation,[12],74.7%
same,glutamate uptake change,[13],2.89%
same,inclusion score,[14],2
same,aggregation suppression score,[15],0.909
CN(C)CC/C=C1\c2ccccc2Sc2ccc(Cl)cc21,inhibition,[8],3.29%
same,score,[9],0.95
same,rescue above control,[10],0
same,cytochrome c release ratio,[11],1.06
same,inhibition of aggregation,[12],59.1%
same,glutamate uptake change,[13],14.9%
same,aggregation suppression score,[15],0.956
Cc1c(N)c(=O)n(-c2ccccc2)n1C,inhibition,[8],13.4%
same,score,[9],1.65
same,rescue above control,[10],-0.44
same,cytochrome c release ratio,[11],0.9
same,inhibition of aggregation,[12],81.5%
same,glutamate uptake change,[13],-10.8%
same,inclusion score,[14],1
same,aggregation suppression score,[15],1.31
